Inconclusive results are not listed. Active and inactive are the calls of the source. Unless noted, calls follow the shape of the full dose curve.

The nature of experiment [1]: Nuclear factor erythroid 2-related factor 2/antioxidant responsive element (Nrf2/ARE) small molecule agonists: qHTS cell viability counter screen in human keratinocytes (AID 1919968; active = well fitted curve in the direction sought with a large enough effect in the repeat runs; an effect the other way counts as inactive or inconclusive; also: nearly all actives have a fitted effect of over 55% in size). In outline: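 Fluorescence read-out from CellTiter-Fluor after 1 h at 37 C. Wells held HaCaT-derived ARE-luciferase reporter cells (1,500/well) treated 23 h with DMSO-dissolved compounds. Run in the same wells as the luciferase agonist read.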
Background: qHTS replaces the single test concentration by a dilution series.

Experiment [2] can be described thus: Nuclear factor erythroid 2-related factor 2/antioxidant responsive element (Nrf2/ARE) small molecule agonists: luciferase reporter gene qHTS assay in human keratinocytes (AID 1919969). Also: nearly all actives have a fitted effect of over 35% in size. Also: potency is read from the fitted curve at half-maximal effect. Background: A reporter such as luciferase makes a cellular process visible.
In experiment [3] the target is Gonadotropin-releasing hormone receptor (Homo sapiens) (UniProt P30968). Description: Human gonadotropin-releasing hormone receptor (GnRHR) small molecule agonists, calcium flux assay in GnRHR-HEK293 cells (AID 1920063). Also: nearly all actives have a fitted effect of over 35% in size. A digest of the protocol: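 Calcium-dye fluorescence, Ex/Em=480/540, recorded every 1 sec over 3 min after compound addition to GnRHR-HEK293 cells. Cells had been seeded 18 hours earlier and dye-loaded for 1 hour at 37 C. Fifteen concentrations, triplicates.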
Gonadotropin-releasing hormone receptor (Homo sapiens), sequence (P30968 whole entry, looked up): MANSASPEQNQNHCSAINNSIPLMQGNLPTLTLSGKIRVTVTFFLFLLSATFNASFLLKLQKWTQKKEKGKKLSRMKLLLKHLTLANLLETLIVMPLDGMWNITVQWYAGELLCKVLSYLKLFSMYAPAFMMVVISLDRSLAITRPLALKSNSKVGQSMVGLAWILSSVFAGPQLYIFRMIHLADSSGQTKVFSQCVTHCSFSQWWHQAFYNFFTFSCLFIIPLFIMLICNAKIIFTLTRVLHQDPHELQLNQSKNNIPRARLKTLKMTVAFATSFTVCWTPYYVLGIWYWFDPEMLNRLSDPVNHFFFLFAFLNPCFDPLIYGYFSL
In general terms: Calcium flux is commonly read through the fluorescence of an indicator in the cells.

The target of experiment [4] is KiSS-1 receptor (Homo sapiens) (UniProt Q969F8). The experiment in a line: Human kisspeptin (KISS1R) small molecule agonists, calcium flux assay in KISS1R-HEK293 cells (AID 1920064; active = well fitted curve in the direction sought with a large enough effect in the repeat runs; an effect the other way counts as inactive or inconclusive). A digest of the protocol:
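Calcium flux read-out: kinetic fluorescence at Ex/Em=480/540, 1 s intervals over 3 min, after pin-tool compound addition to dye-loaded KISS1R-HEK293 cells. Fifteen concentrations, triplicates.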

A short description of experiment [5]: G protein-coupled receptor (GPCR) small molecule agonists, calcium flux assay: HEK293 wild type cell line counter screen (AID 1920065). In outline: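 Agonist mode; 18 h seeding at 37 C, 1 h dye load at 37 C; compounds pinned from DMSO, ATP as positive control; kinetic fluorescence 480/540 nm, 3 min, 1 s reads; 15 concentrations, triplicate.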
The nature of experiment [6]: p53 small molecule agonists, cell-based qHTS assay with human liver microsomes (AID 1963577). A digest of the protocol: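 Fluorescence of the beta-lactamase reporter in p53RE-bla cells, detected with LiveBLAzer substrate (2 h, room temperature, dark), served as the read-out after 16 h compound exposure at 37 C with human liver microsomes and NADPH, each 0.5 mg/mL final.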

Experiment [7] in a line: p53 small molecule agonists, cell-based qHTS assay with rat liver microsomes (AID 1963578). In outline:
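Cells carrying a p53 response element–beta-lactamase reporter were plated and rested 5 h, then dosed with compound in DMSO plus rat liver microsomes and NADPH, each at 0.5 mg/mL final. After 16 h at 37 C, LiveBLAzer substrate was added for 2 h.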

Experiment [8] in a line: p53 small molecule agonists, cell-based qHTS assay with human liver microsomes: qHTS cell viability counter screen (AID 1963579). Also: nearly all actives have a fitted effect of over 45% in size. In outline: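 Cytotoxicity counter screen: p53RE-bla, 4,000 cells/well; 5 h settle, 37 C/5% CO2; cpd + HLM 0.5 mg/mL + NADPH 0.5 mg/mL (final); 16 h, 37 C; CellTiter-Glo, 30 min RT, luminescence.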
A short description of experiment [9]: p53 small molecule agonists, cell-based qHTS assay with rat liver microsomes: qHTS cell viability counter screen (AID 1963580). Also: nearly all actives have a fitted effect of over 45% in size. In outline:
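Cytotoxicity counter screen: intracellular ATP measured by CellTiter-Glo luminescence in the same wells as the beta-lactamase reporter read, on HCT-116 p53RE-bla cells exposed 16 h at 37 C to compounds with rat liver microsomes and NADPH, each 0.5 mg/mL final.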

A short description of experiment [10]: p53 small molecule agonists, cell-based qHTS assay: qHTS cell viability counter screen (AID 1963581). Also: nearly all actives have a fitted effect of over 45% in size. In outline: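 Cytotoxicity read-out: ATP-based luminescence (CellTiter-Glo, 30 min RT) measured in the same wells as the p53 reporter assay, HCT-116 p53RE-bla cells, 16 h compound exposure at 37 C.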
The nature of experiment [11]: p53 small molecule agonists, cell-based qHTS assay (AID 1963582; active = well fitted activation curve with a large enough effect in the signal ratio in the repeat runs, not every such curve was filed as active; the % refers to the signal ratio). In outline: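 Fluorescence intensity read-out of a beta-lactamase reporter under a p53 response element. Cells were exposed to DMSO-dissolved compounds for 16 h at 37 C, then developed with FRET substrate for 2 h at RT.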
For experiment [12], the target named is 5-hydroxytryptamine receptor 2A (Homo sapiens) (UniProt P28223). The experiment in a line: 5-hydroxytryptamine receptor 2A (HTR2A) small molecule antagonists, cell-based qHTS assay (AID 1963586). Also: nearly all actives have a fitted effect of over 45% in size. In outline:
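CHO cells stably expressing human HTR2A were plated for 18 h at 37 C, then loaded with calcium dye for 1 h. Compounds were preincubated 5 min at room temperature before DOI (4 nM solution) was added. Kinetic fluorescence was read for 3 min.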

Experiment [13] shares this target. Description: 5-hydroxytryptamine receptor 2A (HTR2A) small molecule agonists, cell-based qHTS assay (AID 1963587). Also: nearly all actives have a fitted effect of over 30% in size. In outline: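 CHO cells stably expressing human HTR2A, plated 18 h, loaded with calcium dye 1 h at 37 C. Agonist mode: compounds added and intracellular calcium fluorescence recorded kinetically for 2 min at 1 sec intervals.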
For experiment [14], the target named is Muscarinic acetylcholine receptor M1 (Homo sapiens) (UniProt P11229). Description: Cholinergic receptor muscarinic 1 (CHRM1) small molecule antagonists, cell-based qHTS assay (AID 1963588). Also: nearly all actives have a fitted effect of over 40% in size. In outline:
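Compounds were tested at 15 concentrations in three independent runs. Dye-loaded CHRM1-CHO cells were exposed 5 min at room temperature before stimulation by acetylcholine added at 50nM. Intracellular calcium was read kinetically on FDSS for 3 min.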

For experiment [15] the target is unchanged. Description: Cholinergic receptor muscarinic 1 (CHRM1) small molecule agonists, cell-based qHTS assay (AID 1963589). Also: nearly all actives have a fitted effect of over 35% in size. A digest of the protocol:
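Calcium flux read-out: kinetic fluorescence at 1 sec intervals after pin-tool compound addition to dye-loaded CHRM1-CHO cells (human M1). Agonist mode; 15 concentrations tested in triplicate independent runs.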

Experiment [16] in a line: cAMP Responsive Elements (CRE) small molecule agonists, cell-based qHTS assay (AID 1963590). In outline: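 Beta-lactamase reporter readout: LiveBLAzer B/G FRET substrate, 2 h at room temperature, added after 3 h compound treatment of CRE-bla HEK 293T cells at 37 C/5% CO2.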
Experiment [17] can be described thus: cAMP Responsive Elements (CRE) small molecule antagonists, cell-based qHTS assay (AID 1963591; active = well fitted inhibition curve with a large enough effect in the signal ratio in the repeat runs, not every such curve was filed as active; the % refers to the signal ratio). In outline:
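HEK293T CRE-bla; 18 h preincubation; compound pin-transfer; NKH477 0.25 uM final, 3 h, 37 C; LiveBLAzer FRET substrate 2 h RT.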

For experiment [18], the target named is Beta-2 adrenergic receptor (Homo sapiens) (UniProt P07550). Description: Adrenergic beta2 receptor (ADRB2) small molecule antagonists, cell-based qHTS assay (AID 1963592). Also: series mostly up to about 92 µM; nearly all actives have a fitted effect of over 50% in size. A digest of the protocol:
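Assay format: CHO-ADRB2 cells, 18-20hr seeding at 37C/5% CO2, then compound plus 1nM isoproterenol agonist mix for 0.5hr RT. Homogeneous time-resolved fluorescence cAMP detection after 1hr, expressed as 665/615 nm ratio.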

Experiment [19] deals with D(2) dopamine receptor (Homo sapiens) (UniProt P14416). Description: Dopamine D2 receptor (DRD2) small molecule agonists, cell-based qHTS assay (AID 1963594). Also: nearly all actives have a fitted effect of over 35% in size. A digest of the protocol:
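HEK293 cells stably expressing human DRD2, pre-treated with PDE inhibitor Ro20-1724 (0.1 mM final) and compound 10 min at room temperature, then stimulated with NKH477 (200nM […]) for 30 min. cAMP read by HTRF (665/620 nm).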

For experiment [20] the target is unchanged. Description: Dopamine D2 receptor (DRD2) small molecule antagonists, cell-based qHTS assay (AID 1963595; active = well fitted inhibition curve with a large enough effect in the signal ratio in the repeat runs, with a control signal flat; the % refers to the signal ratio). A digest of the protocol: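 HEK293 cells stably expressing DRD2 were preincubated with 0.1 mM Ro20-1724, then with compound for 10 min at room temperature. Cells were stimulated with 200 nM NKH477 plus 12 nM quinpirole for 30 min, and cAMP was read by HTRF.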

D(2) dopamine receptor (Homo sapiens), sequence (P14416 whole entry, looked up): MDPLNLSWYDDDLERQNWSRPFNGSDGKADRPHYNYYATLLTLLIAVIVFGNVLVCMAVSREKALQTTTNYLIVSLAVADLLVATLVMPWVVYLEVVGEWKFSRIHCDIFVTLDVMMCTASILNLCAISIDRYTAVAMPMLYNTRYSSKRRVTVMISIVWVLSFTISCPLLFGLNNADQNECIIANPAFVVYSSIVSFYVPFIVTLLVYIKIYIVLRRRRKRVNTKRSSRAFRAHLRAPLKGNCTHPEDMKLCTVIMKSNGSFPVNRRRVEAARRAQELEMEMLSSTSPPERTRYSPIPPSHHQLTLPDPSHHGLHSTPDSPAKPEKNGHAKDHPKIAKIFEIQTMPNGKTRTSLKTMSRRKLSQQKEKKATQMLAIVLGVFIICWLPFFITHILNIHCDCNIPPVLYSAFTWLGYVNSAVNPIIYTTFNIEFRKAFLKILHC
KiSS-1 receptor (Homo sapiens), sequence (Q969F8 whole entry, looked up): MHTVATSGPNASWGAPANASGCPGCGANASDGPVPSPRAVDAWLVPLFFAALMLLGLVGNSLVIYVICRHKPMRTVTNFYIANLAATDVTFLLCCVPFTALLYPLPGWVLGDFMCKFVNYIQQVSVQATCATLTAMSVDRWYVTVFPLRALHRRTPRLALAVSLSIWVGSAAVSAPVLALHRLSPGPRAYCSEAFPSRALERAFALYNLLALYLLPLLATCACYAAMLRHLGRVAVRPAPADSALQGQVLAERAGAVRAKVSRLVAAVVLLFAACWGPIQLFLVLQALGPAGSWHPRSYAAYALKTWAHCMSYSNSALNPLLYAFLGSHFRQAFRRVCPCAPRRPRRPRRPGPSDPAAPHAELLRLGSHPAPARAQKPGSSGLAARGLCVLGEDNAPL
5-hydroxytryptamine receptor 2A (Homo sapiens), sequence (P28223 whole entry, looked up): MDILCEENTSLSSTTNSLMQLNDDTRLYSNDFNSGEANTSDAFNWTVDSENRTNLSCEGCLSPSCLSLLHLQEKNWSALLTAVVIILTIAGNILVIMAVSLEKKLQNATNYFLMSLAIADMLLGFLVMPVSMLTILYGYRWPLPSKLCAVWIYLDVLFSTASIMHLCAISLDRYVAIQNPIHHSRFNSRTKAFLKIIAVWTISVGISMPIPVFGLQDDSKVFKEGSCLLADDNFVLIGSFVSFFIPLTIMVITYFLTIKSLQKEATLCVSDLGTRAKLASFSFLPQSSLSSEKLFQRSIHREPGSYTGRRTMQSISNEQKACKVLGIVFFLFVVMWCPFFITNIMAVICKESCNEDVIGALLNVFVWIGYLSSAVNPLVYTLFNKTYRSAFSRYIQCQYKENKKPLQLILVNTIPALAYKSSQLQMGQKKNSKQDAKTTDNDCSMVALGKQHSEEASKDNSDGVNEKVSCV
Beta-2 adrenergic receptor (Homo sapiens), sequence (P07550 whole entry, looked up): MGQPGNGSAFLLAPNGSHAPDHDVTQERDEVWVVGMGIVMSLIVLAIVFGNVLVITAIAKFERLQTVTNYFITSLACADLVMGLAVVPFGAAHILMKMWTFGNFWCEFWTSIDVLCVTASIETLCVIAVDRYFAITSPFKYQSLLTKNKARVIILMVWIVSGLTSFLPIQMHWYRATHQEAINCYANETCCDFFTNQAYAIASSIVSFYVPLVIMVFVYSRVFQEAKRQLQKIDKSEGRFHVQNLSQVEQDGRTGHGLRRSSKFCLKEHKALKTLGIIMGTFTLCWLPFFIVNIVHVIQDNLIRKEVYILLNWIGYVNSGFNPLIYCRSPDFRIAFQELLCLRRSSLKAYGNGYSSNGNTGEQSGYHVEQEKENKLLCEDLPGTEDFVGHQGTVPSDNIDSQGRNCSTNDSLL
Muscarinic acetylcholine receptor M1 (Homo sapiens), sequence (P11229 whole entry, looked up): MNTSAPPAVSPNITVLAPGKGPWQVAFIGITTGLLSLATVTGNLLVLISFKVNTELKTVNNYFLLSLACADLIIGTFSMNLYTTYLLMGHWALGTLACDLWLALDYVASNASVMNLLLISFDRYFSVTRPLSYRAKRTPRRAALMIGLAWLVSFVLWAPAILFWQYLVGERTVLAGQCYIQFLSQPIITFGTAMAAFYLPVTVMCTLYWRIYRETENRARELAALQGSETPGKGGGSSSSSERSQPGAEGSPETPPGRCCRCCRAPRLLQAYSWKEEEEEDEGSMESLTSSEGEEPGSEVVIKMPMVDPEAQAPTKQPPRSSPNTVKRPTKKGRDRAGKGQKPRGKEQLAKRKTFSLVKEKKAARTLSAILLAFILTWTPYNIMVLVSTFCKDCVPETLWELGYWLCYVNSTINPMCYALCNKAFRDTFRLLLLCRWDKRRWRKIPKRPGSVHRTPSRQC

As for `CCCCOC(=O)[C@H](C)O`, the Potency result in experiment [1], in experiment [2], in experiment [3], in experiment [4], in experiment [5] and in [6] was “inactive” in each case. For the same molecule, the Potency result in experiment [7], in [8], in [9], in experiment [10], in experiment [11] and in [12] was “inactive” in each case. For the same molecule, the Potency entry in experiment [13], in [14], in experiment [15], in experiment [16], in [17] and in experiment [18] was “inactive” each time. Further, the Potency result in [19] and in [20] was “inactive” each time.
Turning to `O=S(=O)(O)c1cccc2ccccc12`, the Potency entry in experiment [1], in experiment [2], in experiment [3], in experiment [4], in experiment [5] and in experiment [6] was “inactive” throughout. Besides, the Potency entry in experiment [7], in experiment [8], in [9], in experiment [10], in [11] and in experiment [12] was “inactive” in each case. The Potency result in experiment [13], in experiment [14], in experiment [15], in experiment [16], in [17] and in experiment [18] was “inactive” each time. For the same molecule, the Potency entry in [19] and in experiment [20] was “inactive” in each case.
Turning to `O=C1CCCc2ccccc21`, the Potency entry in [1], in experiment [2], in experiment [3], in experiment [4], in experiment [5] and in experiment [6] was “inactive” each time. Further, the Potency result in experiment [7], in experiment [8], in experiment [9], in [10], in experiment [11] and in experiment [12] was “inactive” throughout. In addition, the Potency result in experiment [13], in experiment [14], in [15], in experiment [16], in [17] and in experiment [18] was “inactive” throughout. The Potency result in [19] and in [20] was “inactive” in each case.
Consider `Nc1ccccc1S(=O)(=O)O`, for which the Potency result in [1], in experiment [2], in experiment [3], in experiment [4], in experiment [5] and in [6] was “inactive” in each case. For the same molecule, the Potency entry in experiment [7], in experiment [8], in experiment [9], in experiment [10], in experiment [11] and in experiment [12] was “inactive” each time. In addition, the Potency result in [13], in experiment [14], in [15], in [16], in [17] and in experiment [18] was “inactive” each time. Also, the Potency entry in experiment [19] and in experiment [20] was “inactive” each time.
Consider `NCCOCCN`, for which the Potency entry in experiment [1], in experiment [2], in experiment [3], in [4], in experiment [5] and in experiment [6] was “inactive” in each case. Also, the Potency result in experiment [7], in experiment [8], in [9], in [10], in [11] and in experiment [12] was “inactive” throughout. The Potency entry in experiment [13], in [14], in [15], in experiment [16], in experiment [17] and in [18] was “inactive” throughout. For the same molecule, the Potency result in experiment [19] and in experiment [20] was “inactive” throughout.
In the case of `CCCCCCCCCCCCCCCCCC(=O)OCC(CC)CCCC` (stereo not given), the Potency entry in experiment [1], in experiment [2], in [3], in experiment [4], in experiment [5] and in [6] was “inactive” in each case. Moreover, the Potency result in experiment [7], in [8], in experiment [9], in experiment [10], in experiment [11] and in experiment [12] was “inactive” in each case. Besides, the Potency entry in experiment [13], in [14], in experiment [15], in experiment [16], in [17] and in [18] was “inactive” each time. Further, the Potency entry in [19] and in experiment [20] was “inactive” throughout.
For the molecule `COc1ccccc1/C=C/C=O`, the Potency result in experiment [1], in [3], in [4], in experiment [5], in experiment [6] and in experiment [7] was “inactive” each time. For the same molecule, the Potency entry in experiment [8], in [9], in experiment [10], in experiment [11], in experiment [12] and in [13] was “inactive” each time. Moreover, the Potency result in experiment [14], in experiment [15], in experiment [16], in experiment [17], in experiment [18] and in [19] was “inactive” throughout. The Potency entry in experiment [20] was “inactive”. In addition, the Potency in experiment [2] was 54.5 µM (active).

These data come from PubChem BioAssay (Tox21).
